Measurements published in PubChem BioAssay.

Experiments:
[1] = tested on: Human papillomavirus type 1a protein E7 (residues 44-93); test: small molecules binding HPV E7 44-93 – biochemical, small-molecule microarray, residues 44-93, 635 nm fluorescence, primary screen (AID 1108); conditions: fluorescence 635 nm, higher = more signal;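 further: E7 fragment applied at 1 µg/mL in TBST for 1 h at 4 C; score combines spot fluorescence with its signal to noise ratio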
[2] = hepatitis C replication reporter changes, two-sided – Huh7 cells, luciferase reporter, HCV replication inhibitor project, primary screen (AID 1109); conditions: Huh7 HCV replicon luciferase reporter, 48 h; higher = more signal;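 further: huh7 hepatoma cells harbouring a luciferase neomycin HCV replicon reporter; luciferase luminescence as measure of HCV replicon replication; test concentration not given here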
[3] = target: Left-right determination factor 2 (Homo sapiens) (UniProt O00292); test: small molecules binding LEFTY2 protein – biochemical, small-molecule microarray, 635 nm fluorescence scan, primary screen (AID 1110); conditions: higher = more signal
Chain of Left-right determination factor 2 (Homo sapiens) (O00292 whole entry, looked up): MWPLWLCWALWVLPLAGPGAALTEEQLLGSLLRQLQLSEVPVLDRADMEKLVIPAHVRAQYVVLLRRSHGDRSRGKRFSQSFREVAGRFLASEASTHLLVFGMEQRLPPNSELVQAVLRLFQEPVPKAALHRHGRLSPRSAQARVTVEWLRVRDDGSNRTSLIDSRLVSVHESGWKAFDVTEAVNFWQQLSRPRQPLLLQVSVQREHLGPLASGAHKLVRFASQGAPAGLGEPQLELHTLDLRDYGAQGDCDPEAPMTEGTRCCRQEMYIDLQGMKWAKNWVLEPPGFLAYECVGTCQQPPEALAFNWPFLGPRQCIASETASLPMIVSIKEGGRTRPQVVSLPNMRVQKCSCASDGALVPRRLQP

[4] = target: Calmodulin-1 (Homo sapiens) (UniProt P0DP23); test: small molecules binding calmodulin-1 with EGTA – biochemical, small-molecule microarray, Cy5-labelled CALM1, profiling panel (AID 1111); conditions: Cy5-CALM1 binding fluorescence, higher = more signal;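 further: labelled calmodulin applied in Tris saline Tween buffer holding calcium plus EGTA and DTT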
[5] = target: Calmodulin-1 (Homo sapiens) (UniProt P0DP23); test: small molecules binding Ca-loaded calmodulin-1 – biochemical, small-molecule microarray, Cy5-labelled CALM1, plus calcium, artefact control for SMM control-protein annotation, profiling panel (AID 1112); conditions: Cy5-CALM1 binding fluorescence, higher = more signal;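 further: score merges spot fluorescence with signal to noise from triplicate slides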
[6] = probe aWnt5a binding to arrayed compounds – biochemical, biotinylated probe, 635/667 nm fluorescence, primary screen (AID 1113); conditions: small-molecule microarray, higher = more signal;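 further: score merges 667 nm fluorescence intensity with signal-to-noise per printed feature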
[7] = probe aShh binding to arrayed compounds – biochemical, biotinylated probe, 635/667 nm fluorescence, primary screen (AID 1114); conditions: small-molecule microarray, higher = more signal;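 further: probe is biotin-labelled aShh protein from a stem cell growth factor screen; measures binding of labelled protein to compounds printed on the slide; score merges feature fluorescence at 667 nm with signal-to-noise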
[8] = probe aNog binding to arrayed compounds – biochemical, biotinylated probe, 635/667 nm fluorescence, primary screen (AID 1115); conditions: small-molecule microarray, higher = more signal;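 further: probe is biotinylated aNog protein used at 0.15 µg/mL for 1 h at 4 C; z-score combines 667 nm fluorescence of each spot with its signal to noise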
[9] = target: Torsin-1A-interacting protein 1 (Homo sapiens) (UniProt Q5JTV8); test: compound microarray binding of lysate hLAP1 – cell lysate, small-molecule microarray, COS7 lysate, 635/667 nm fluorescence, primary screen (AID 1116); conditions: 635 nm fluorescence, higher = more signal
Chain of Torsin-1A-interacting protein 1 (Homo sapiens) (Q5JTV8 whole entry, looked up): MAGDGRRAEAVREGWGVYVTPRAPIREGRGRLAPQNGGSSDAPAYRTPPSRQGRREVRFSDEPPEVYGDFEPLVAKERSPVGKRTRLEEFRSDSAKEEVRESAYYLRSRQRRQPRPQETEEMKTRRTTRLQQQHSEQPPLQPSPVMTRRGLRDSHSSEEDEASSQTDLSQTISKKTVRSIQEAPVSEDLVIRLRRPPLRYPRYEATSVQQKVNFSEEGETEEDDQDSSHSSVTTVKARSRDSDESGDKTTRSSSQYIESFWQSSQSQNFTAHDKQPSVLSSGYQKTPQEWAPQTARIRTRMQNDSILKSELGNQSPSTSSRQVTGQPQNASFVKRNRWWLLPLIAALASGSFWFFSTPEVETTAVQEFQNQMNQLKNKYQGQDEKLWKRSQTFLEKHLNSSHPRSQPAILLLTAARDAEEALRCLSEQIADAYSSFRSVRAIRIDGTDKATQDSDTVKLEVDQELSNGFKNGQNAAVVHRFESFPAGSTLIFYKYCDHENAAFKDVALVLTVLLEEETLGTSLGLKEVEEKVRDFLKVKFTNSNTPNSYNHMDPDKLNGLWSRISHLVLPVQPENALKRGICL

[10] = target: Alpha-bungarotoxin (Bungarus multicinctus) (UniProt P60615); test: compounds binding labelled alpha-BTX control protein – biochemical, small-molecule microarray, Alexa647 label, 635/667 nm fluorescence, artefact control for SMM control protein annotation, profiling panel (AID 1117); conditions: alpha-BTX-A647 binding fluorescence, higher = more signal
Chain of Alpha-bungarotoxin (Bungarus multicinctus) (P60615 whole entry, looked up): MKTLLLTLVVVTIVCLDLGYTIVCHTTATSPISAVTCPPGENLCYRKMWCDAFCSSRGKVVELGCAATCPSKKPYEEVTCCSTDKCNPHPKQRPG

Compound	composite z-score [1]	z-score [2]	composite z-score [3]	composite z-score [4]	composite z-score [5]	composite z-score [6]	composite z-score [7]	composite z-score [8]	composite z-score [9]	composite z-score [10]
C=CC[C@]1(C(=O)NCC(O)CO)COC(c2ccc(OCCCO)cc2)=N1 (stereo not given in full)	-0.683	0.412	-0.531	-0.189	0.202	0.0618	1.01	-0.21	1.53	-1.21
CCCC[C@H]1OB(O)C[C@H]2C1=C(COc1ccccc1)C[C@H]1C(=O)C=CC(=O)[C@H]12	0.0194	-1.36	0.406	-0.415	-0.68	-0.152	-0.283	-0.295	0.0135	-0.388
O=C1NC(=O)C2C1C=CC(C(O)c1ccc([N+](=O)[O-])cc1)N2Nc1ccccn1 (stereo not given)	-0.382	0.403	0.33	0.259	-0.746	-0.102	-0.138	0.0193	0.45	-0.011
CC(C)C[C@H]1NC(=O)C([C@@H](C)OCc2ccccc2)NC(=O)[C@@]23C(=O)N[C@@H](Cc4ccccc4)C2[C@H](C)[C@@]2(C)O[C@H]2C3/C=C/C/C=C\CNC1=O (stereo not given in full)	0.566	-2.23	0.905	0.216	-0.389	-0.118	-0.0553	0.746	0.174	0.888
CC1CC/C=C\[C@H]2OC34C=CCN(c5ccc(Cl)cc5)C(=O)[C@H]3N(CCCCCCO)C(=O)[C@]4(C)C2C(=O)O1 (stereo not given in full)	0.0258	-0.0973	-1.56	-0.249	0.864	-0.262	-0.138	0.0112	-0.377	-0.856
C=CCC(OC(C)=O)[C@@H]1[C@@H](N(Cc2cccc3ccccc23)C(=O)Cc2ccc(OC)cc2)c2cc(OCCCO)ccc2N1C(=O)c1ccc2ccccc2c1 (stereo not given in full)	0.233	-0.922	0.139	0.468	-0.385	-0.0398	0.138	-0.23	0.119	0.337
COc1ccc([Si](C)(C)[C@@H]2[C@@H](CC(=O)N(CCO)Cc3ccccc3)O[C@]3(C(=O)N(Cc4ccc(I)cc4)c4ccccc43)[C@H]2C)cc1	0.684	-4.03	0.792	1.61	0.54	-0.0718	0.531	-0.0815	1.23	0.375
CN(C)CCCCNC(=O)[C@H]1C[C@H]2C(=O)N3CCC[C@H]3C(=O)N2[C@H]1c1cccc(OCCO)c1	1.4	-0.0955	-0.35	0.915	0.836	-0.144	0.134	1.14	0.495	1.43
COC(=O)[C@@]1(Cc2ccccc2)[C@H]2c3cc(C(=O)N(C)C)n(CCSC(=N)N)c3C[C@H]2CN1C(=O)c1ccccc1	-0.98	-0.588	-0.76	0.96	0.0575	-0.0006	-0.138	1.39	3.21	-0.351
O=C1[C@@H]2[C@@H](CC(COc3ccccc3)=C([C@H](O)CCc3ccccc3)[C@@H]2CO)C(=O)N1Cc1ccccc1	0.778	-2.21	0.399	0.615	-0.346	-0.1	-0.0553	-0.172	0.47	0.495
